# Measured values reported in PubChem BioAssay.
# Calls of active or inactive are those of the source.
# Key:
# [1] = binders of probe aFSTL3 on microarray, primary screen, stem cell growth factor project, biochemical, small-molecule microarray, fluorescence 635/667 (AID 1064); conditions: higher = more signal;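 further: measures binding of the biotinylated anti-FSTL3 antibody to printed compounds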
# [2] = binders from COS7 lysate, DM2A8 probe, primary screen, torsin A project, cell lysate, small-molecule microarray, fluorescence 635/667 (AID 1065); conditions: higher = more signal, COS7 lysate expressing mutant human TOR1A
# [3] = binders of probe aFGF2 on microarray, primary screen, stem cell growth factor project, biochemical, small-molecule microarray, fluorescence 635/667 (AID 1067); conditions: higher = more signal;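 further: measures binding of biotinylated aFGF2 protein to printed compounds on slides; z-score merges feature fluorescence and signal-to-noise across triplicate slides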
# [4] = binders of probe aFGF10 on microarray, primary screen, stem cell growth factor project, biochemical, small-molecule microarray, fluorescence 635/667 (AID 1071); conditions: higher = more signal;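 further: score merges 667 nm spot intensity and signal to noise from triplicate slides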
# [5] = target: Neurogenic locus notch homolog protein 2 (Homo sapiens) (UniProt Q04721); test: Notch2 binders on small-molecule microarrays, primary screen, biochemical, small-molecule microarray, 635 nm fluorescence, stem cell growth factors (AID 1073); conditions: Notch2 binding, higher = more signal
# [6] = target: Pro-neuregulin-1, membrane-bound isoform (Homo sapiens) (UniProt Q02297); test: NRG1 binders on small-molecule microarrays, primary screen, psychiatric disease protein project, biochemical, small-molecule microarray, fluorescence 635/667 (AID 1075); conditions: NRG1 binding, 635 nm fluorescence, higher = more signal;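 further: score combines 667 nm spot fluorescence with signal to noise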
# [7] = tested on: Neuregulin-1 EGF-like domain; test: binders of neuregulin-1 EGF-like domain, primary screen, biochemical, small-molecule microarray, 635 nm fluorescence (AID 1081); conditions: small-molecule microarray binding, higher = more signal;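 further: binding of the protein to compounds printed on small-molecule microarray slides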
# [8] = FRG1 promoter luciferase signal modulators, primary screen, FRG1 inhibition for FSHD, cell-based, C2C12 myotubes, firefly/Renilla luciferase, luminescence (AID 1084); conditions: higher = more signal, called active from +8 up or from −8 down
# [9] = binders of probe aFST on microarray, primary screen, stem cell growth factor project, biochemical, small-molecule microarray, fluorescence 635/667 (AID 1086); conditions: higher = more signal;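 further: score merges 667 nm fluorescence with signal-to-noise of each printed compound spot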
# [10] = binders of probe aHhip on microarray, primary screen, stem cell growth factor project, biochemical, small-molecule microarray, fluorescence 635/667 (AID 1087); conditions: higher = more signal;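 further: score merges spot fluorescence at 667nm with spot signal to noise ratio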
# [11] = tested on: PRMT1 (protein arginine N-methyltransferase 1); test: PRMT1 binders on small-molecule microarrays, primary screen, biochemical, small-molecule microarray, 635 nm fluorescence (AID 1088); conditions: small-molecule microarray binding, higher = more signal;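 further: binding of Prmt1 protein to compounds spotted on small-molecule microarray slides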
# [12] = yeast growth modulation, basal conditions, primary screen, YJM789 clinical isolate, OD600, 24 h (AID 1089);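 further: growth of clinical yeast isolate S. cerevisiae YJM 789 seeded 1000 cells per well; test concentration not given here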; conditions: S. cerevisiae YJM789 growth, higher = more signal, called active from +8 up or from −8 down
# [13] = fission yeast growth modulation, primary screen, strain 972, OD600, 24 h, no modulator (AID 1090);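 further: basal condition with compound alone and no growth modifier present; test concentration not given here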; conditions: S. pombe 972 growth, higher = more signal, called active from +8 up or from −8 down
# [14] = S. cerevisiae growth modulation with rapamycin, primary screen, strain BY4716, OD600, 96 h (AID 1091); conditions: higher = more signal, called active from +8 up or from −8 down; further: test concentration not given here
# [15] = target: Torsin-1A-interacting protein 2 (Homo sapiens) (UniProt Q8NFQ8); test: LULL1 binders on small-molecule microarray, primary screen, cell lysate, human LULL1 lysate, 635/667 nm fluorescence (AID 1092); conditions: hLULL1 lysate binding, 635 nm fluorescence, higher = more signal;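 further: probe is lysate of COS7 cells overexpressing human LULL1; score merges per-feature 667 nm fluorescence with signal-to-noise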
# [16] = E. coli growth modulation, two-sided OD650, primary screen, E. coli filamentation project, strain DRC41, 24 h (AID 1093); conditions: OD650, 24 h, higher = more signal, called active from +8 up or from −8 down;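 further: MC1000 strain lacking acrAB efflux and sulA so SOS filamentation is blocked; test concentration not given here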
# [17] = small-molecule microarray binders of probe aLefty2, primary screen, biochemical, biotinylated probe, 635/667 nm fluorescence (AID 1094); conditions: higher = more signal;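 further: score merges spot fluorescence near 667 nm with spot signal-to-noise ratio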
# [18] = tested on: Noggin (protein binding on small-molecule microarray); test: Noggin binders on small-molecule microarray, primary screen, biochemical, 635/667 nm fluorescence (AID 1095); conditions: 635 nm fluorescence, higher = more signal;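 further: score merges 667 nm feature fluorescence with signal to noise over triplicate slides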
# [19] = target: Neurogenic locus notch homolog protein 3 (Homo sapiens) (UniProt Q9UM47); test: NOTCH3 binders on small-molecule microarray, primary screen, biochemical, 635/667 nm fluorescence (AID 1096); conditions: NOTCH3 binding, 635 nm fluorescence, higher = more signal
# [20] = small-molecule microarray binders of probe aEGFR, primary screen, biochemical, biotinylated probe, 635/667 nm fluorescence (AID 1097); conditions: higher = more signal;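 further: probe is a biotinylated anti-EGFR antibody binding compounds printed on slides; score combines fluorescence near 667 nm and signal to noise of each spot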
# Torsin-1A-interacting protein 2 (Homo sapiens), sequence (Q8NFQ8 whole entry, looked up): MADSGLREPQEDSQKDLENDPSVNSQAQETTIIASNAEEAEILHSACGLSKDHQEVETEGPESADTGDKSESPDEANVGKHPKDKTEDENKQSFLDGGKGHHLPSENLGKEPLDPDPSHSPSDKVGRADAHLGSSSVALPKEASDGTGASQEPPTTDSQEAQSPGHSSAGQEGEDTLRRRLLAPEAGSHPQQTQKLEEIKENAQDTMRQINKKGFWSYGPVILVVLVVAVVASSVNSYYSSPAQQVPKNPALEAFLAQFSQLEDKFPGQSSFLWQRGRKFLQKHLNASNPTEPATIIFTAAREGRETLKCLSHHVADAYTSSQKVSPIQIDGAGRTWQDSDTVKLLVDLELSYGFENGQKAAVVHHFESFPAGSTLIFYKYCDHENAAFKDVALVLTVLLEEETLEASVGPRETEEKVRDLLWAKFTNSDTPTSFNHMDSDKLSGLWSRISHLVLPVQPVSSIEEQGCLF
# Neurogenic locus notch homolog protein 2 (Homo sapiens), sequence (Q04721 whole entry, looked up, canonical isoform): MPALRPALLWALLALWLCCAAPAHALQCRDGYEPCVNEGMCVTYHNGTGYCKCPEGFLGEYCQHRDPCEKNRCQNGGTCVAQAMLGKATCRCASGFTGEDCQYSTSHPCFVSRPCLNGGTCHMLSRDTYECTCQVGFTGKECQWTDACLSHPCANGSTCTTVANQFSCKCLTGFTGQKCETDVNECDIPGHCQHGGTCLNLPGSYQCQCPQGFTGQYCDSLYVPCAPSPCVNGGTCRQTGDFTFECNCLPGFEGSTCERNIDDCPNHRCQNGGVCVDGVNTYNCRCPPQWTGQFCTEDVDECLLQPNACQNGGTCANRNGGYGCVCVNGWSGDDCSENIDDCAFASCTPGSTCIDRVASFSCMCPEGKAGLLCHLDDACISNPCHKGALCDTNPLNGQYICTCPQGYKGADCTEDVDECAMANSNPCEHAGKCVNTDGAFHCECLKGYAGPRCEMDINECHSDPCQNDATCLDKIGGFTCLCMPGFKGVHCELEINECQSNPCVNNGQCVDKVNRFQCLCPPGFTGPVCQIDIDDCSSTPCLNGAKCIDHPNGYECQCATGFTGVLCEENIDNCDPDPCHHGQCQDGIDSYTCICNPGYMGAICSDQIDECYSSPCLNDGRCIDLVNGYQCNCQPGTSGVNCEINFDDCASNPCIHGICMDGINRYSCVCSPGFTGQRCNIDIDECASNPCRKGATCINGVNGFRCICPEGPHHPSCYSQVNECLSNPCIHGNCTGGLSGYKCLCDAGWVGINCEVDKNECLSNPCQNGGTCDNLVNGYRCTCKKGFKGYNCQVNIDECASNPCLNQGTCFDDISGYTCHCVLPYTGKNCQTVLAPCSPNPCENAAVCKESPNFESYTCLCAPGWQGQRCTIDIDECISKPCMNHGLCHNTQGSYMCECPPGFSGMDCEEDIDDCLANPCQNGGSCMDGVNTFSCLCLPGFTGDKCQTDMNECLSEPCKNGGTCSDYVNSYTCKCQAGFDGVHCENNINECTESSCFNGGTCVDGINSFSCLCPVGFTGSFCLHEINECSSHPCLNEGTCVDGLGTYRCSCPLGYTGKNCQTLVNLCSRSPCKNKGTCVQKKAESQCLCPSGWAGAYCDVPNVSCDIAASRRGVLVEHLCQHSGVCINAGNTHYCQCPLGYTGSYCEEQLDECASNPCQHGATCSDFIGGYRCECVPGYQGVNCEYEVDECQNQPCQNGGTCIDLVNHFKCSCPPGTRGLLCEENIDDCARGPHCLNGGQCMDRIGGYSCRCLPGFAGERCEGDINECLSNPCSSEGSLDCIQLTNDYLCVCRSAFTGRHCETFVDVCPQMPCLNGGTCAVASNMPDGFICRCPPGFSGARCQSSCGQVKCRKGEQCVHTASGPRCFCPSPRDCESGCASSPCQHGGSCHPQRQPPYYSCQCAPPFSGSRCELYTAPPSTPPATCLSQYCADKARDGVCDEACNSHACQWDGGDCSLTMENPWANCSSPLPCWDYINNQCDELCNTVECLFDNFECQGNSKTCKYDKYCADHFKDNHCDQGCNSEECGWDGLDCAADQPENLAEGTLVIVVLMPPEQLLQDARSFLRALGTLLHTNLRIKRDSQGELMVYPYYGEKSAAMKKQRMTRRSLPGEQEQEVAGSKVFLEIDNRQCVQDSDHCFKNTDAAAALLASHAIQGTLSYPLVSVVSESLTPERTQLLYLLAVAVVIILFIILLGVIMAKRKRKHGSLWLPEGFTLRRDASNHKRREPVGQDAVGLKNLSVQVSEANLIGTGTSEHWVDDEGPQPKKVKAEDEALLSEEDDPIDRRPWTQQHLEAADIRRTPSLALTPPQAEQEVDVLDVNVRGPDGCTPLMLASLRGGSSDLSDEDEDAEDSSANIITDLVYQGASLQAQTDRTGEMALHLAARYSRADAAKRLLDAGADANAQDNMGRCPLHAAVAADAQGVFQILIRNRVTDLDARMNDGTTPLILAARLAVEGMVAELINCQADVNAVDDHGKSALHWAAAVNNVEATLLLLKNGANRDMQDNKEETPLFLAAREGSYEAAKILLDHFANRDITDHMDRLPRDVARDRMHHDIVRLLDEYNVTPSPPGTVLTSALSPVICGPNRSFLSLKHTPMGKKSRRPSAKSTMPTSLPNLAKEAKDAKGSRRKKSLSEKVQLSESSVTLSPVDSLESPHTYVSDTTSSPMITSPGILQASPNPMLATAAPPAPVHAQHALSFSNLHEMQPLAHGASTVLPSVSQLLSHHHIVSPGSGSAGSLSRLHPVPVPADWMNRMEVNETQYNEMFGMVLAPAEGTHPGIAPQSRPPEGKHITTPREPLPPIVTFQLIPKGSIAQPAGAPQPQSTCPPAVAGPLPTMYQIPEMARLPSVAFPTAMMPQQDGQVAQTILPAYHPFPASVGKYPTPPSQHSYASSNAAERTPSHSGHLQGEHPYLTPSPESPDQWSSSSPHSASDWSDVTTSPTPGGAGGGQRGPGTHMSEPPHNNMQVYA
# Pro-neuregulin-1, membrane-bound isoform (Homo sapiens), sequence (Q02297 whole entry, looked up, the tested form may be a part, canonical isoform): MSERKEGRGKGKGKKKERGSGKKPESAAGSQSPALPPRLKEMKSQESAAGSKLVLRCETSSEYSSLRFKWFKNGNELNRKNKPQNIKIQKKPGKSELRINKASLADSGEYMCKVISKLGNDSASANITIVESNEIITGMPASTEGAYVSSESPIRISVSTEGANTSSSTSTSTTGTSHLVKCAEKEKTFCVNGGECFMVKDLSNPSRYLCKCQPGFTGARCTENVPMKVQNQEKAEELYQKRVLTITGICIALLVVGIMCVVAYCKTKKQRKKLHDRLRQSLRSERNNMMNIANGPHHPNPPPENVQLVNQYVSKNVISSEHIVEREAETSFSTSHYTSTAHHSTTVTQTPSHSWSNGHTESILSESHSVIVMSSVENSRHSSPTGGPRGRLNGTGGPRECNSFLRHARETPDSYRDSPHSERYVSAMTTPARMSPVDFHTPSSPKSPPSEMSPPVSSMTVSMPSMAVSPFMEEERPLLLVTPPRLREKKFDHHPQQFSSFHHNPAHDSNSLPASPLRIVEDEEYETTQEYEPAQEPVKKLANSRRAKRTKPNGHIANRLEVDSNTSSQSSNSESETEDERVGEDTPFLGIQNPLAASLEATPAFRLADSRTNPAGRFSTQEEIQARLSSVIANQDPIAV
structure (smiles),measurement,setting,value
CC(C)=CCCC(C)=CCON=C1[C@H]2CCn3c(=O)n(C)c(=O)n3[C@H]2[C@H](O)[C@@H]2O[C@H]12,composite z-score,[1],-0.315
same,composite z-score,[2],0.491
same,composite z-score,[3],-0.156
same,composite z-score,[4],0.585
same,composite z-score,[5],0.38
same,composite z-score,[6],0.763
same,composite z-score,[7],1.05
same,z-score,[8],-0.713 (inactive)
same,composite z-score,[9],0.412
same,composite z-score,[10],-0.0673
same,composite z-score,[11],1.14
same,z-score,[12],-0.0766 (inactive)
same,z-score,[13],0.418 (inactive)
same,z-score,[14],0.407 (inactive)
same,composite z-score,[15],0.393
same,z-score,[16],0.604 (inactive)
same,composite z-score,[17],0.0315
same,composite z-score,[18],1.18
same,composite z-score,[19],0.651
same,composite z-score,[20],0.081
O=C1[C@H]2[C@H]3[C@H](O)[C@H](O)CC(=NO[C@@H]4O[C@H](CO)[C@@H](O)[C@H](O)[C@H]4O)[C@@H]3CC[C@H]2C(=O)N1c1ccc(F)cc1F,composite z-score,[1],-0.383
same,composite z-score,[2],1.17
same,composite z-score,[3],-0.125
same,composite z-score,[4],0.442
same,composite z-score,[5],0.482
same,composite z-score,[6],-0.141
same,composite z-score,[7],0.386
same,z-score,[8],1.06 (inactive)
same,composite z-score,[9],0.0076
same,composite z-score,[10],0.2
same,composite z-score,[11],-0.841
same,z-score,[12],-1.24 (inactive)
same,z-score,[13],-0.114 (inactive)
same,z-score,[14],-1.29 (inactive)
same,composite z-score,[15],0.245
same,z-score,[16],0.645 (inactive)
same,composite z-score,[17],-0.119
same,composite z-score,[18],0.575
same,composite z-score,[19],0.79
same,composite z-score,[20],-0.113
COc1ccc(O[C@H]2C=C[C@@H](c3ccccc3)O[C@@H]2CON=C[C@@H](C)[C@H](OCc2ccccc2)C(C)C)cc1,composite z-score,[1],-0.397
same,composite z-score,[2],-0.249
same,composite z-score,[3],-0.168
same,composite z-score,[4],-0.773
same,composite z-score,[5],-0.936
same,composite z-score,[6],-0.744
same,composite z-score,[7],-0.921
same,z-score,[8],-1.01 (inactive)
same,composite z-score,[9],-0.623
same,composite z-score,[10],-0.602
same,composite z-score,[11],-0.28
same,z-score,[12],0.706 (inactive)
same,z-score,[13],-0.564 (inactive)
same,z-score,[14],0.314 (inactive)
same,composite z-score,[15],-1.14
same,z-score,[16],-0.349 (inactive)
same,composite z-score,[17],-0.235
same,composite z-score,[18],-0.347
same,composite z-score,[19],-1.27
same,composite z-score,[20],-0.241
CCOC(=O)CCN1C(=O)[C@H]2[C@H]3[C@H](O)[C@H](O)CC(=NOC[C@@H](O)COCc4ccco4)[C@@H]3CC[C@H]2C1=O,composite z-score,[1],0.545
same,composite z-score,[2],0.457
same,composite z-score,[3],0.0166
same,composite z-score,[4],0.484
same,composite z-score,[5],-0.328
same,composite z-score,[6],-0.21
same,composite z-score,[7],0.486
same,z-score,[8],-0.124 (inactive)
same,composite z-score,[9],0.356
same,composite z-score,[10],-0.134
same,composite z-score,[11],0.163
same,z-score,[12],0.133 (inactive)
same,z-score,[13],-0.226 (inactive)
same,z-score,[14],-0.0839 (inactive)
same,composite z-score,[15],0.545
same,z-score,[16],0.383 (inactive)
same,composite z-score,[17],0.0814
same,composite z-score,[18],-0.298
same,composite z-score,[19],-0.62
same,composite z-score,[20],-0.0764
[N-]=[N+]=NCc1ccccc1[C@@H]1OC(c2ccc(OCCCO)cc2)=N[C@]1(Cc1ccccc1)C(=O)N1CCOCC1,composite z-score,[1],0.351
same,composite z-score,[2],1.51
same,composite z-score,[3],0.122
same,composite z-score,[4],0.875
same,composite z-score,[5],1.55
same,composite z-score,[6],1.68
same,composite z-score,[7],1.25
same,z-score,[8],-1.42 (inactive)
same,composite z-score,[9],0.804
same,composite z-score,[10],0.778
same,composite z-score,[11],1.53
same,z-score,[12],-0.655 (inactive)
same,z-score,[13],-0.42 (inactive)
same,z-score,[14],0.303 (inactive)
same,composite z-score,[15],3.52
same,z-score,[16],0.986 (inactive)
same,composite z-score,[17],0.422
same,composite z-score,[18],0.671
same,composite z-score,[19],1.11
same,composite z-score,[20],0.256
C=CC[C@@H]1C=C[C@H](ON=Cc2ccc(C(=O)N3[C@H](c4ccc(C)cc4)[C@@H](C)CC[C@H]3C(=O)OC)cc2)[C@@H](CO)O1,composite z-score,[1],-0.482
same,composite z-score,[2],0.835
same,composite z-score,[3],-0.0687
same,composite z-score,[4],0.304
same,composite z-score,[5],0.842
same,composite z-score,[6],0.0373
same,composite z-score,[7],0.586
same,z-score,[8],0.274 (inactive)
same,composite z-score,[9],0.108
same,composite z-score,[10],-0.0994
same,composite z-score,[11],0.537
same,z-score,[12],-1.33 (inactive)
same,z-score,[13],-0.119 (inactive)
same,z-score,[14],-0.733 (inactive)
same,composite z-score,[15],0.531
same,z-score,[16],1.35 (inactive)
same,composite z-score,[17],-0.0741
same,composite z-score,[18],0.709
same,composite z-score,[19],0.162
same,composite z-score,[20],-0.0223
COC(=O)CC=C[C@H](C)[C@@H](OCc1ccccc1Br)C(C)C,composite z-score,[1],-0.188
same,composite z-score,[2],0.398
same,composite z-score,[3],-0.191
same,composite z-score,[4],0.189
same,composite z-score,[5],0.0089
same,composite z-score,[6],-0.252
same,composite z-score,[7],-0.334
same,z-score,[8],-0.749 (inactive)
same,composite z-score,[9],-0.0799
same,composite z-score,[10],-0.306
same,composite z-score,[11],0.204
same,z-score,[12],-0.0851 (inactive)
same,z-score,[13],-0.552 (inactive)
same,z-score,[14],0.393 (inactive)
same,composite z-score,[15],-0.117
same,z-score,[16],-0.295 (inactive)
same,composite z-score,[17],-0.228
same,composite z-score,[18],0.168
same,composite z-score,[19],-0.0294
same,composite z-score,[20],-0.167
COc1ccc(-c2ccc3c(n2)CCCN3CC(O)CN2CCCc3nc(C)c(C)cc32)cc1 (stereo not given),composite z-score,[1],0.683
same,composite z-score,[2],1.55
same,composite z-score,[3],0.126
same,composite z-score,[4],0.961
same,composite z-score,[5],0.63
same,composite z-score,[6],0.641
same,composite z-score,[7],0.732
same,z-score,[8],3.33 (inactive)
same,composite z-score,[9],1.02
same,composite z-score,[10],0.38
same,composite z-score,[11],1.43
same,z-score,[12],0.0222 (inactive)
same,z-score,[13],-0.411 (inactive)
same,z-score,[14],-1.43 (inactive)
same,composite z-score,[15],1.13
same,z-score,[16],0.682 (inactive)
same,composite z-score,[17],0.429
same,composite z-score,[18],0.824
same,composite z-score,[19],1.1
same,composite z-score,[20],0.243
CO[C@H]1COC(=O)CC=C[C@H](C)[C@@H](NS(=O)(=O)c2ccc(C)cc2)COC(=O)CC=C[C@@H]1C,composite z-score,[1],-0.599
same,composite z-score,[2],0.871
same,composite z-score,[3],-0.134
same,composite z-score,[4],0.339
same,composite z-score,[5],0.381
same,composite z-score,[6],-0.425
same,composite z-score,[7],-0.377
same,z-score,[8],-1.15 (inactive)
same,composite z-score,[9],-0.197
same,composite z-score,[10],-0.0994
same,composite z-score,[11],0.855
same,z-score,[12],-3.93 (inactive)
same,z-score,[13],-2.23 (inactive)
same,z-score,[14],-2.35 (inactive)
same,composite z-score,[15],-0.716
same,z-score,[16],-1.11 (inactive)
same,composite z-score,[17],-0.118
same,composite z-score,[18],0.659
same,composite z-score,[19],0.66
same,composite z-score,[20],-0.12
C#CCCCON=C1C[C@@H](O)[C@@H](O)[C@@H]2[C@@H]3C(=O)N(CCC(=O)OCC)C(=O)[C@@H]3CC[C@@H]12,composite z-score,[1],1.93
same,composite z-score,[2],0.597
same,composite z-score,[3],-0.0505
same,composite z-score,[4],-0.0007
same,composite z-score,[5],-0.835
same,composite z-score,[6],0.107
same,composite z-score,[7],-0.307
same,z-score,[8],0.665 (inactive)
same,composite z-score,[9],0.63
same,composite z-score,[10],-0.12
same,composite z-score,[11],-0.683
same,z-score,[12],-0.969 (inactive)
same,z-score,[13],0.068 (inactive)
same,z-score,[14],-0.664 (inactive)
same,composite z-score,[15],0.654
same,z-score,[16],0.827 (inactive)
same,composite z-score,[17],0.706
same,composite z-score,[18],-1.1
same,composite z-score,[19],-1.01
same,composite z-score,[20],-0.152
